Sa ugtP lethal: compounds lethal to S. aureus RN4220 ugtP deletion mutant; OD600 growth, 16 h; growth inhibition, % (no concentration beside the values); hit rate 0.54% among 330,000; AID 1259309; in the data active means growth inhibition above about 68%;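 further: plate controls were untreated wells for no effect and antibiotic for full effect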
Mtb hypoxia rep: reduces hypoxia-regulated biosensor signal in M. tuberculosis; M. tuberculosis hypoxia-regulated fluorescent reporter, fluorescence; fluorescence inhibition, % (test concentration not listed); hit rate 0.1% among 300,000; in the data active means fluorescence inhibition mostly above about 23%, no sharp cut-off; inactive means mostly below about 17%
TcdB inh: inhibitors of Clostridioides difficile toxin B glycohydrolase; AID 652162; hit rate 0.24% among 350,000; inhibition, % at 9.99 µM; P18177; TcdB glycohydrolase enzymatic assay, plate reader; in the data active means inhibition above about 10%
RN4220 kill: S. aureus RN4220 growth inhibition; OD600, 16 h; inhibition, % (no concentration beside the values); hit rate 0.33% among 330,000; in the data active means inhibition above about 85%;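 further: plate controls were untreated cells for no effect and reference antibiotic for full effect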
BioA inh: inhibitors of Mycobacterium tuberculosis BioA enzyme | purified M. tuberculosis BioA enzyme, plate reader | inhibition, % at 9.99 µM | hit rate 0.096% among 360,000 | AID 602481; in the data active means inhibition above about 40%
Y pestis TopoI: inhibitors of Yersinia pestis topoisomerase I | Y. pestis Topo-I cleavage product accumulation, plate reader | AID 504884 | activity, % at 10 µM | hit rate 0.064% among 360,000; in the data active means activity above about 50%, passing the limit was not always enough
* = called active by the depositor; . = not tested or not shown. This is a sample that favours compounds with a hit; in the whole collection about 0.75% have one here.

SMILES | Sa ugtP lethal | Mtb hypoxia rep | TcdB inh | RN4220 kill | BioA inh | Y pestis TopoI
CC(=CC(=O)c1ccc(F)cc1)NCc1ccc2c(c1)OCO2 | 9 | 13 | . | 0 | . | .
Cc1ccccc1NC(=O)CSc1ccc(-c2ccccn2)nn1 | 12 | 39* | 1 | 2 | 0 | 6
CNC(=S)N1CCN(c2c(F)cc3c(=O)c(C(=O)O)cn(C4CC4)c3c2OC)CC1C (centres undefined) | 100* | . | . | 100* | 3 | 1
CC[C@@H](C)[C@@H]1CN([C@@H](CN2CCC[C@H]2CN2C(N)=NC[C@H]2CC(C)C)C(C)C)C(=N)N1CCCC1CCCC1 | 101* | 20 | 1 | 100* | -1 | 6
C=CC1=C(C(=O)O)N2C(=O)C(NC(=O)C(=NOCC(=O)O)c3csc(N)n3)C2SC1 (centres undefined) | 99* | 19 | . | 93* | . | .
Nc1cc(=O)[nH]c(SCC(=O)N2N=C(c3ccc4ccccc4c3)CC2c2ccccc2)n1 (centres undefined) | -22 | 14 | -6 | -1 | -1 | 53*
COc1cccc(C(=O)NN=C2SCC(=O)N2CCc2ccc(OC)c(OC)c2)c1 | -6 | 3 | . | -3 | . | .
O=C(O)c1ccc(NN=C/C=C/c2ccccc2[N+](=O)[O-])cc1 | 0 | 4 | . | 7 | . | .
CC(C)CC(CSc1ccccc1)N1CCN(CC(C)C)CCC1=O (centres undefined) | 3 | 20 | . | 3 | . | .
Cc1ccc(NS(=O)(=O)c2ccc(Cl)c(N=Nc3c(O)[nH]c(=O)[nH]c3=O)c2)cc1Cl | 1 | 6 | 0 | 8 | 3 | -3
C[C@H]1CN([C@@H](C)CO)S(=O)(=O)c2ccc(-c3ccncc3)cc2O[C@@H]1CN(C)Cc1ccc(Oc2ccccc2)cc1 | . | . | 20* | . | 0 | .
Cc1cc(C(=O)NC(c2ccccc2)[C@@]2(C)CC2C(C)C(=O)Nc2ccc3ccccc3c2)n(C)n1 (some centres undefined) | -6 | -12 | . | -7 | . | .
COC(=O)C(C)NC(=S)N1CCN(c2c(F)cc3c(=O)c(C(=O)O)cn(C4CC4)c3c2OC)CC1C (centres undefined) | 100* | . | 1 | 100* | . | 9
C=C(C)C1CC[C@]2(C(=O)O)CC[C@]3(C)C(CCC4[C@@]5(C)CCC(O)C(C)(C)C5CC[C@]43C)C12 (some centres undefined) | 19 | -5 | . | 54 | . | .
Cc1cc(C)n(-c2nnc(C)n2N=Cc2ccc(O)cc2)n1 | -1 | 6 | . | 6 | . | .
Cc1ccc(OC(=O)C2c3ccccc3Oc3ccccc32)cc1C | 90* | 17 | 0 | -1 | . | 9
COc1ccc(C=Nn2c(-c3cccs3)n[nH]c2=S)cc1 | -19 | . | . | 13 | . | .
CN1CCN(CCCC(=O)c2ccc(C3CCCC3)cc2)CC1 | 85* | 14 | -11 | -3 | . | 0
CCn1c(=O)c(C(=O)NNC(=O)Cc2ccccc2)c(O)c2ccccc21 | -4 | 4 | 1 | 15 | 0 | -6
COCCCn1[nH]c2c3c(ccc2c1=O)C(=O)c1ccccc1C3=O | 84* | -14 | . | 86* | 2 | -18
Cc1cc(C(=O)CSc2nnnn2-c2ccccc2)c(C)n1-c1ccc2c(c1)OCO2 | . | . | 11* | . | . | 18
CCOC(=O)C1C2COc3ccc(Br)cc3C2N2C(=O)N(c3ccc(F)cc3)C(=O)[C@@]12C (some centres undefined) | -1 | 3 | . | 1 | . | .
CC1(C)Cc2ccccc2-c2nnc(SCC(=O)Nc3nc4ccccc4s3)n21 | 98* | -3 | . | 88* | -1 | 14
CCNC(=O)[C@H]1[C@H](CO)[C@H]2Cn3c(ccc(-c4cccnc4)c3=O)[C@H]2N1Cc1ccc2c(c1)OCO2 | . | . | 1 | . | 18 | .
O=C([O-])c1cc(-c2ccccc2)cc(-c2ccccc2)[n+]1CCc1ccc(Cl)cc1 | 100* | 3 | -3 | 88* | 1 | 23
SMILES | Sa ugtP lethal | Mtb hypoxia rep | TcdB inh | RN4220 kill | BioA inh | Y pestis TopoI
Cc1ccc(O)c(C2=NNC(c3ccc(Cl)cc3)C2)c1 (centres undefined) | 17 | -5 | 0 | 28 | 0 | -8
CC1(O)CC(c2ccc(Cl)cc2)=NN1C(=O)c1ccc([N+](=O)[O-])cc1 (centres undefined) | 98* | 8 | 2 | 99* | . | 14
CC(=O)C1=CCC(c2ccccc2)N(S(=O)(=O)c2ccccc2)C1 (centres undefined) | . | . | 6 | . | 1 | .
CS(=O)(=O)Nc1cccc(C2=NN(C(=O)c3ccccc3)C(c3cccs3)C2)c1 (centres undefined) | 11 | 7 | 13* | 4 | 5 | 4
CC(=O)NC(c1ccccc1)c1cc(Cl)c2cccnc2c1O (centres undefined) | -14 | 7 | 1 | 17 | -2 | -15
NC(N)=N/N=C/c1ccc(OCc2ccccc2)cc1 | . | . | 2 | . | 0 | -9
CC[C@@H](C)[C@@H]1CN([C@@H](C)CN2CCC[C@H]2CN2C(N)=NC[C@H]2CC(C)C)C(=N)N1CCc1ccc(Cl)c(Cl)c1 | . | . | -1 | . | -3 | -13
COc1ccccc1-c1cc(=O)c2c(O)ccc([N+](=O)[O-])c2o1 | 23 | 25 | 1 | 25 | 0 | 4
CN(C)c1ccc(C=Cc2cc[n+](C)c3ccccc23)cc1 | 93* | 21 | . | 95* | . | .
O=[N+]([O-])c1ccc(C=Nn2c(CO)nc3ccccc32)s1 | -2 | 21 | . | 16 | . | .
COc1cc(C=NNC(=O)CCN2CCCCC2)ccc1O | 3 | 9 | . | 5 | . | .
O=C1OCCN1C(=O)C1C(c2ccc(Cl)cc2)C(c2cccc(Cl)c2)=NN1c1ccccc1 (centres undefined) | 9 | 6 | . | -5 | . | .
COc1ccc(C=NNC(=O)C2COc3ccccc3O2)cc1O (centres undefined) | -2 | 3 | . | -6 | . | .
O=C(Sc1ccc(Cl)cc1)c1ccccn1 | 84* | 10 | 0 | -1 | . | 2
O=C1NC(=S)S/C1=C\c1ccc(SCc2ccco2)o1 | . | . | . | . | 4 | -16
O=[N+]([O-])c1ccc(O)c2ncccc12 | 99* | . | 0 | 99* | 2 | 6
COc1ccc(C=c2sc(=CC(=O)c3ccc(C)cc3)[nH]c2=O)c(OC)c1 | 89* | 3 | . | -4 | . | .
CCOc1cccc(C(=O)NC(=S)Nc2ccc(N3CCN(CC)CC3)cc2)c1 | 94* | 22 | -1 | 2 | 0 | -12
Cc1ccc(-c2ccc(C3C4C=CCC[C@@]4(C)C(=O)N3Cc3ccccc3)c(F)c2)cc1 (some centres undefined) | 81* | 4 | . | 0 | . | .
Cc1ccccc1Oc1cc(-n2ncc(Cl)c(Cl)c2=O)ncn1 | 92* | 13 | 0 | 58 | -1 | 7
CCC[C@@H](CN1CCC[C@H]1CN1C(N)=NC[C@@H]1Cc1ccccc1)N1C[C@@H](Cc2ccccc2)N(CCCC2CCCC2)C1=N | . | . | . | . | 0 | -11
COc1ccc(C2CC(=O)C=C(c3cccc(OC(F)(F)F)c3)C2)cc1 (centres undefined) | 2 | 12 | . | 1 | . | .
CC1C(=O)OC2CC34C5CC(C(C)(C)C)C36C(OC(=O)C6O)OC4(C(=O)O5)[C@]21O (some centres undefined) | 15 | 14 | . | 20 | . | .
Cc1ccc(C)c(CSc2nnc([C@@H](N)C(C)C)o2)c1 | -2 | 5 | . | 3 | 2 | 90*
CC(C)(C)OC(=O)NCc1ccc(NC(=O)c2nc[nH]c2C(=O)NCCNC(=O)c2[nH]cnc2C(=O)Nc2ccc(CNC(=O)OC(C)(C)C)cc2)cc1 | 14 | 4 | . | 13 | 0 | 79*
CCOC(=O)C1=C(c2ccccc2)NC(=O)NC1c1cc(Cl)c(O)c(OC)c1 (centres undefined) | -1 | 0 | 0 | 7 | . | -9
CCN(CC)S(=O)(=O)c1ccc(NC(=O)c2ccc(NS(C)(=O)=O)cc2)cc1 | 0 | 20 | . | 6 | -2 | 5
